# From PubChem BioAssay (NCATS)
# Records with an inconclusive call do not appear. Values without a mark were called inactive. The source made the active and inactive calls. The call rests on the fitted dose curve; in most records, active means well fitted inhibition curve with a large enough effect; inconclusive means small, poorly fitted or top-dose-only effect; inactive means flat fitted curve, though single readings scatter.
# Columns and labels:
# [1] = system: CRL-7250; assay: Cytotoxic Profiling of Annotated Libraries Using Quantitative High-Throughput Screening (AID 1296008); conditions: Five cell lines viability, CellTiter-Glo ATP luminescence, 48-72 h; max response: active compounds read low; further: nearly all actives have a fitted effect of over 60% in size
# Outline: (§1)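 Cytotoxicity was measured as CellTiter-Glo ATP luminescence, read after 10 min at room temperature. Compound treatment of the cells lasted 48 or 72 hr at 37 degrees Celsius in a qHTS format.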
# [2] = system: HEK293; assay: as above; conditions: Five cell lines viability, CellTiter-Glo ATP luminescence, 48-72 h; max response: active compounds read low
# Outline: as §1
# On the % scale 0 is the no-effect control and ±100 the full control effect; potency means the concentration at half of the fitted maximal effect.
compound,measurement,setting,value
COC1CC(OC2CCC3(C)C(=CCC4C3C(OC(C)=O)C(OC(=O)/C=C/c3ccccc3)C3(C)C(C(C)O)CCC43O)C2)OC(C)C1OC1CC(OC)C(OC2OC(C)C(OC3OC(CO)C(O)C(O)C3O)C(OC)C2O)C(C)O1 (stereo unspecified),max response,[1],2.68%
same,max response,[2],-2.45%
COc1cc(C)c(C(=O)Oc2cc(C)c(C(=O)Oc3cc(C)c(C(=O)NC(C)C(=O)O)c(O)c3)c(O[C@@H]3O[C@H](CO)[C@@H](O)[C@H](O)[C@H]3OC(C)=O)c2)c(OC)c1 (stereo partly specified),max response,[1],-13.8%
same,max response,[2],-3.13%
CCN(CC)Cc1ccc(C(=O)N(CCc2ccccc2OC)[C@@H]2CCNC2)cc1,Potency,[2],5.63 µM (active)
CN=C(N)NCCCCC/C=C(/C)CC(C)C1OC(=O)C(C)C(O)/C=C/C(C)C(O)CC(O)C(C)C(O)CCC(C)C(O)CC2(O)OC(CC(OC(=O)CC(=O)O)CC(O)CC(O)C(C)C(O)/C(C)=C/CCC1C)CC(O)C2O (stereo unspecified),max response,[2],-1.07%
O=C(CO)[C@@H](O)[C@H](O[C@@H]1O[C@H](CO)[C@H](O)[C@H](O)[C@H]1O)[C@H](O)CO,outcome,[2],inactive
C[C@H](NC(c1cccc2[nH]c(=O)c(=O)[nH]c12)P(=O)(O)O)c1ccc(Br)cc1 (stereo partly specified),max response,[1],-1.1%
same,max response,[2],1.8%
CCC(O)(C(=O)OCc1ccccc1NC(=O)CCC(=O)O)C(C)O (stereo unspecified),outcome,[1],inactive
same,max response,[2],-0.446%
